The full list was thinned out, with hits kept by preference.
PLAP act: activators of human placental alkaline phosphatase; P05187; activation fold at 20 µM; AID 696; purified PLAP enzyme, luminescent substrate read-out; stronger effect = higher value; hit rate 1.2% among 96,000; in the data active = activation fold above about 2
D1 allo mod: D1 dopamine receptor (human) allosteric modulation | AID 641 | hit rate 5.9% among 58,000 | B-score at 10 µM | HEK293 D1, CRE-luciferase, dopamine EC30 potentiation; actives deviate in either direction;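 active = luminescence count or its row- and column-corrected plate score outside the 99.7% band of the plate's sample wells, on either side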
Candida biofilm: kills Candida albicans biofilms | C. albicans biofilm + clotrimazole, Alamar Blue | inhibition, % at 6 µM | hit rate 0.14% among 85,000;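 active = inhibition above 20%; inactive = inhibition below 20%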;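 also: preformed 24 hr biofilms exposed to compound for 48 hr; 0% = biofilm without compound and 100% = blank killed by clotrimazole plus chlorhexidine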
HePTP inhibitor: human HePTP phosphatase inhibition; AID 521; inhibition, % at 20 µM; P35236; recombinant HePTP phosphatase activity, OD absorbance; hit rate 0.64% among 110,000; in the data active = inhibition above about 50%;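 also: plate controls were vehicle for no effect and reference inhibitor for full effect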
TNAP act DEA: activators of human TNAP at intermediate phosphate acceptor | P05186 | purified TNAP, CDP-star luminescence, 100 mM DEA, 30 min; stronger effect = higher value; scale: 0 levamisole-inhibited, 1 vehicle-only enzyme | activation factor at 20 µM | 64,000 tested, under 10 active | AID 813;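 active = activation factor of at least 2 at 20 µM, relative to controls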
DAT uptake mod: modulates human dopamine transporter uptake under cocaine. LLC-PK1 hDAT cells, [14C]-dopamine uptake with cocaine IC80; actives deviate in either direction. B-score at 10 µM. hit rate 1.3% among 110,000. AID 449768;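 active = Z score or B-score, a plate-position-corrected score, falls beyond the plate's 99.7% confidence bounds, in either direction; inactive = both scores lie inside the 99.7% bounds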;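 also: scored against the spread of the other compound wells on the same plate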
Target sequence (Q01959 whole entry, looked up): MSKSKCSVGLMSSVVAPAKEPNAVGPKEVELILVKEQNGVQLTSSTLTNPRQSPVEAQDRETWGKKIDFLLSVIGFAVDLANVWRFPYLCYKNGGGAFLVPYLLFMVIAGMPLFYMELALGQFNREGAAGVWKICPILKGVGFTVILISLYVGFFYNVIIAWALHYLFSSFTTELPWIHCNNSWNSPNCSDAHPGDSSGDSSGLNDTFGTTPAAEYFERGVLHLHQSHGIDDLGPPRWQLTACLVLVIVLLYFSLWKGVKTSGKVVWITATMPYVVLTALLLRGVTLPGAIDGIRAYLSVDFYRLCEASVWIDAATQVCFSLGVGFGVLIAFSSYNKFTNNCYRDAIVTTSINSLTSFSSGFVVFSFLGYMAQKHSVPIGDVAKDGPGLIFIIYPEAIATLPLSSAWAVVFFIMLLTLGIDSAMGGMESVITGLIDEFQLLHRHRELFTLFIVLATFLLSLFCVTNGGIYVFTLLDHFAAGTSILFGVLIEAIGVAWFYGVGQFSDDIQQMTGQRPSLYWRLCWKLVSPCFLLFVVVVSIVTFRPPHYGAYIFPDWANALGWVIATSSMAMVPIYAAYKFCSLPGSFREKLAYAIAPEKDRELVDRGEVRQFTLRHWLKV
* = called active by the depositor; . = no result given; ! = a repeat was not active.

SMILES | PLAP act | D1 allo mod | Candida biofilm | HePTP inhibitor | TNAP act DEA | DAT uptake mod
Cc1ccc(N2CC(C(=O)Nc3nccs3)CC2=O)cc1 (stereo not drawn) | 0.9 | -7.4* | 5 | -3 | 0.9 | 0.037
CCOC(=O)N1CCN(CC(O)c2ccc3c(c2)CCN3)CC1 (stereo not drawn) | 1.4 | -3.9* | 0 | 6 | 1 | 0.028
Cc1cc(F)c(F)c(C(=O)N2CCN(c3cc(N4CCCCC4)c(F)cc3[N+](=O)[O-])CC2)c1Cl | . | . | . | -20 | . | .
COc1ccc(NC(=O)c2ccc3snnc3c2)cc1 | . | . | 6 | . | . | -2.9*
Cc1cc(C)n(-c2nc3c(c(=O)[nH]c(=O)n3C)n2Cc2cccc(Br)c2)n1 | 1.5 | 1.1 | 10 | 6 | 0.8 | 0.44
CSCCC(C(=O)O)N1C(=O)/C(=C/c2cccc(O)c2)SC1=S (stereo not drawn) | . | . | . | -1 | . | .
COc1ccccc1NC(=S)N1CCC(c2nc3cc(C)c(C)cc3[nH]2)CC1 | 1.2 | . | . | . | . | -2.3*
Cc1ccc(CNC(=O)c2ccc([N+](=O)[O-])cc2)cc1 | . | . | . | 10 | . | .
O=C(/C=C\Nc1ccccn1)c1ccc(Cl)cc1 | 1.1 | -6* | 11 | 3 | 1 | 0.11
CC(C(=O)c1ccc(Cl)cc1)[n+]1ccccc1 (stereo not drawn) | . | . | . | -1 | . | .
O=C(NCc1cccs1)c1ccccc1C(=O)NCc1cccs1 | 1 | -0.97 | -2 | 4 | 1 | -0.44
COc1ccc(N2CCCn3c2nc2c3c(=O)n(Cc3ccccc3F)c(=O)n2C)c(OC)c1 | 1.4 | -0.61 | 6 | 1 | 0.9 | -0.53
CCCC(=O)OC1CC(C)N(C(=O)c2ccccc2)c2ccc(C)cc21 (stereo not drawn) | . | . | 3 | . | . | 1.6
CC(=O)c1cccc(NC(=O)CCS(=O)(=O)c2cccc3nsnc23)c1 | 1.1 | . | -7 | . | . | 2.5*
CCN(CC)C(=O)CC(c1ccc2c(c1)OCO2)c1c(OC)cc(OC)c2ccc(=O)oc12 (stereo not drawn) | . | . | . | . | . | 2.7*
O=S(=O)(NCc1ccccn1)c1ccccc1 | 1.3 | . | 1 | . | . | -2.9*
Cc1oc(-c2ccc(Cl)cc2)nc1CN1CCC(C(=O)NCc2ccco2)CC1 | 1.5 | -3.2* | -4 | 1 | 1 | 0.13
CCOC(=O)c1c(NC(=O)c2ccc(S(=O)(=O)N3CCCCCC3)cc2)sc(C(C)=O)c1C | . | . | . | 11 | . | .
COc1ccc(-c2cc(-c3cc(F)ccc3O)[nH]n2)cc1OC | 1.2 | 0.59 | 8 | 10 | 1.1 | -1.1
COC(=O)C1=C(C)NC(=O)NC1c1cn(-c2ccccc2)nc1-c1cccs1 (stereo not drawn) | 1.2 | 1.8 | 2 | 5 | 0.9 | 1.2
COc1ccc(CC(=O)Nc2ccc3c(c2)CCC3)cc1OC | 2.1* | . | . | . | . | 1.6
Cc1[nH]n(-c2ccccc2)c(=O)c1C=Nc1cnc2ccccc2c1 | 2.1* | . | . | . | . | -0.15
O=C(NC1=NCCS1)c1cc2ccccc2o1 | 0.9 | -4.6* | 5 | -3 | 0.9 | -0.44
CC(O)C(NC(=S)NCc1ccccc1)C(=O)O (stereo not drawn) | . | . | . | -7 | . | .
O=C(O)c1ccccc1/C=N/n1cnnc1 | . | . | . | 0 | . | .
SMILES | PLAP act | D1 allo mod | Candida biofilm | HePTP inhibitor | TNAP act DEA | DAT uptake mod
CCOC(=O)NC(NC(=S)Nc1ccccc1[N+](=O)[O-])C(Cl)(Cl)Cl (stereo not drawn) | 0.9 | . | 5 | . | . | -3.5*
Cc1nc(N)sc1-c1csc(Nc2ccc(Cl)cn2)n1 | . | 1.1 | 1 | -3 | 1 | 4.5*
Cc1ccn2cc(C(=O)Nc3ccc4c(c3)OCCO4)nc2c1 | 0.7 | -4.5* | 3 | 2 | 0.9 | -0.34
CCc1c(C)sc(NC(=O)c2ccncc2)c1C(=O)OC | . | . | . | 10 | . | .
CCN1CCN(C(=O)CCCCCn2c(=O)[nH]c3cc(C(=O)OC)ccc3c2=O)CC1 | 1.3 | -0.15 | 2 | 3 | 0.9 | 0.18
CCN1CCN(c2nc(-c3cccnc3)nc3ccccc23)CC1 | 1.5 | -4.3* | 5 | 11 | 1 | -0.18
O=C(Nc1nc2ccccc2n1CCN1CCCC1)C1CCCCC1 | 2.6* | -1.2 | 5 | 2 | 1 | -0.052
Cc1nc2ccccc2c2nc3ccccc3n12 | 1 | 2 | 1 | -14 | 0.9 | -0.24
Cc1cc(C)c(O)c(-c2cc(C(=O)NCc3ccccc3)[nH]n2)c1 | 1.1 | . | 0 | . | . | -0.48
CC1S/C(=N/N=C/c2ccccc2)NC1=O (stereo not drawn) | . | . | . | -3 | . | .
C=CCc1c(C)c(C#N)c2nc3ccccc3n2c1NCCN(C)C | 1.4 | -0.85 | 6 | 2 | 1 | 2.7*
CC(C)c1ccc(C2NC(C(=O)O)CS2)cc1 (stereo not drawn) | 2* | . | -2 | . | . | -1.4
COc1ccc(NC(=S)Nc2ccc(Oc3ccccc3)cc2)cc1 | 1.3 | . | . | . | . | -0.056
CCOc1ccc(C(=O)Nc2cccc(C)n2)cc1 | 0.9 | -6.5* | 10 | 0 | 0.9 | 1.8
O=C(CC1S/C(=N\N=C\c2ccco2)NC1=O)Nc1cccc(Cl)c1Cl (stereo not drawn) | . | . | . | 9 | . | .
COc1ccc(CNC(=O)COc2ccccc2)cc1 | . | . | . | 0 | . | .
Cc1c(-c2ccc(F)cc2)[n+](=O)c2c(n1[O-])CCC2 | . | . | . | 104* | . | .
Cc1cccc(-c2noc(CN(C(=O)c3ccc4c(c3)OCO4)C(C)C)n2)c1 | 1.1 | -0.019 | 2 | 7 | 0.9 | 0.57
CC(C)c1nc2ccc(NC(=O)C34CC5CC(CC(C5)C3)C4)cc2[nH]1 | 2* | . | 4 | . | . | -0.025
CC1(C)CC2CC(C)(CN2C(=O)COc2cccc3ccccc23)C1 (stereo not drawn) | 0.8 | . | 5 | . | . | -0.26
CN(C)CCCNCC(=O)Nc1ccccc1N1CCOCC1 | 1 | . | . | . | . | -7.7*
CCOC(=O)Cc1csc(SCC(=O)c2c(N)n(CC(C)C)c(=O)n(C)c2=O)n1 | 1.1 | -3.9* | 9 | 8 | 0.9 | -0.76
O=C(c1c(Cl)cccc1Cl)N1CCN(c2ccccc2)CC1 | . | . | . | -6 | . | .
CCOC(=O)c1c(NC(=O)NN)sc2c1CCCC2 | . | . | . | -7 | . | .
COC(=O)c1ccc(C(=O)OC)c(NC(=O)CCC(=O)O)c1 | 0.9 | 1.3 | -5 | 102*! | 1 | -0.039
CCN(CC)S(=O)(=O)c1ccc(/C(O)=C(\C#N)c2nc3ccccc3n2C)cc1 | 1.9 | -2.2* | 11 | 8 | 0.9 | 1.7
COCCOC(=O)C1=C(C)NC2=C(C(=O)CC(C)(C)C2)C1c1ccc(N(C)C)cc1 (stereo not drawn) | 1.4 | -5.8* | 11 | 6 | 0.9 | 0.97

Source: PubChem BioAssay (several laboratories)
